In PubChem BioAssay (NCATS):
Records with an inconclusive call do not appear. Where a call stands in place of a potency, no number is given. A number with no mark means an inactive call. Active and inactive are the calls of the source. Calls follow the shape of the dose curve; as a rule, active = well fitted curve in the direction sought with a large enough effect; inconclusive = small, poorly fitted or top-dose-only effect, or another doubt; inactive = no such curve, though single readings can be large; an effect the other way counts as inactive or inconclusive.

Legend:
[1] = target: Cellular tumor antigen p53 (Homo sapiens) (UniProt P04637); assay: Primary qHTS for small molecule compounds that upregulate eGFP-tagged delta133p53alpha (in N-terminal) cells. (AID 2060322); settings: NCI-H358 eGFP-delta133p53alpha fluorescence, 24 h; activation: stronger effect = higher value; also: nearly all actives have a fitted effect of over 75% in size; also: potency is read from the fitted curve at half-maximal effect;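 as to activation: cells pre-induced with doxycycline then dosed without doxycycline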
Chain of Cellular tumor antigen p53 (Homo sapiens) (P04637 whole entry, looked up): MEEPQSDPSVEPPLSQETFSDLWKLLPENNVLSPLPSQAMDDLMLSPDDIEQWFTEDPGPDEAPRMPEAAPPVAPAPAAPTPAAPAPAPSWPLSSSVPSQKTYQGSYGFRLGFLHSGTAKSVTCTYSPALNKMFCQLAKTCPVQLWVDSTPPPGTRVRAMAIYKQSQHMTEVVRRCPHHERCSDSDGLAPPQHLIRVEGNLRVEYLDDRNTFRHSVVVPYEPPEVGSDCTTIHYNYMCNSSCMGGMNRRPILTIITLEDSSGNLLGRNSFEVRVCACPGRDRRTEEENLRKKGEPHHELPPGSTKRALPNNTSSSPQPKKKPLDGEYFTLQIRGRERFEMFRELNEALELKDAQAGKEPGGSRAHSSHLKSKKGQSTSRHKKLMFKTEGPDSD
Procedure, shortened: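 NCI-H358 cells pre-induced 24 h with 10 ng/ml doxycycline for eGFP-delta133p53alpha, plated dox-free and exposed 24 h at 37C to titrated compounds. Fixed, Hoechst-stained; gated GFP peak intensity by laser scanning cytometry, normalized to DMSO (0%) and 57.5 uM 5-azacytidine (100%).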

[2] = target: Aldehyde dehydrogenase, mitochondrial (Homo sapiens) (UniProt P05091); assay: qHTS for Inhibitors of the Aldehyde Dehydrogenase Family (ALDH2) Primary screen (AID 2061308); settings: ALDH2 enzyme inhibition qHTS, 1536-well; series mostly up to 56 µM; also: nearly all actives have a fitted effect of over 55% in size
[3] = target: Retinaldehyde dehydrogenase 3 (Homo sapiens) (UniProt P47895); assay: qHTS for Inhibitors of the Aldehyde Dehydrogenase Family (ALDH1A3) Primary screen (AID 2061315); settings: ALDH inhibition qHTS; series mostly up to 56 µM

Compound | activation [1] | Potency [2] | Potency [3] | Potency [1]
O=C(O)/C=C/c1ccc(O[C@@H]2O[C@H](CO)[C@@H](O)[C@H](O)[C@H]2O)cc1 | -3.82% | inactive | inactive | –
O=[N+]([O-])c1cccc2[nH]c(CNc3nc(N4CCOCC4)nc4c3ncn4-c3ccsc3)nc12 | – | inactive | inactive | 0.301 µM (active)
COC(=O)c1ccccc1O[C@@H]1O[C@H](CO[C@@H]2OC[C@@H](O)[C@H](O)[C@H]2O)[C@@H](O)[C@H](O)[C@H]1O | -12.2% | inactive | inactive | –
CC(=O)OCC(=O)[C@@]12O[C@@H]1C[C@H]1[C@@H]3CC=C4C[C@@H](O)CC[C@]4(C)[C@H]3CC[C@@]12C | 29% | inactive | inactive | –
CC(=O)OC1CC(C(C)(C)O)OC2CCC3(C)OC4=C(C(=O)C=C5C(C)C(OC(C)=O)C6(C)C(C)OC546)C(O)C3C12C (centres undefined) | 2.68% | inactive | inactive | –
CC1(C)CC[C@]2(C(=O)O)[C@H](O)C[C@]3(C)C(=CCC4[C@@]5(C)CC[C@H](O[C@@H]6O[C@H](CO[C@@H]7OC[C@H](O)[C@H](O)[C@H]7O[C@@H]7OC[C@H](O)[C@H](O)[C@H]7O)[C@@H](O)[C@H](O)[C@H]6O)C(C)(C)C5CC[C@]43C)[C@@H]2C1 (some centres undefined) | -4.46% | inactive | inactive | –
Nc1nc(NC2CC2)cc(-c2cccc(Cl)c2Cl)n1 | – | inactive | inactive | 6.01 µM (active)
CC1(C)CC[C@]2(C(=O)O[C@@H]3O[C@H](CO)[C@@H](O)[C@H](O)[C@H]3O)CC[C@]3(C)C(=CCC4[C@@]5(C)CC[C@H](O[C@@H]6O[C@H](C(=O)O)[C@@H](O)[C@H](O)[C@H]6O)C(C)(C)C5CC[C@]43C)C2C1 (some centres undefined) | -0.893% | inactive | inactive | –
C/C=C/C=C/C=C/C(=O)OC1C=C2C(O)OC(=O)[C@]2(O)[C@@]2(C)CCCC(C)(C)[C@H]12 (some centres undefined) | -2.29% | inactive | inactive | –
CC1=CC(=O)C(=C(C)C)CC2C1CCC2(C)O (centres undefined) | -7.14% | inactive | inactive | –
CC1(C)CC[C@]2(C(=O)O)[C@H](O)C[C@]3(C)C(=CCC4[C@@]5(C)CC[C@H](O[C@@H]6OC[C@@H](O)[C@H](O)[C@H]6O)[C@@](C)(C(=O)O)C5CC[C@]43C)[C@@H]2C1 (some centres undefined) | 6.11% | inactive | inactive | –
CC1(C)CC[C@]2(C(=O)O)CC[C@]3(C)C(=CCC4[C@@]5(C)CC[C@H](O[C@@H]6O[C@H](C(=O)O)[C@@H](O)[C@H](O)[C@H]6O)C(C)(C)C5CC[C@]43C)C2C1 (some centres undefined) | 11.5% | inactive | inactive | –
C=C1CC2C3(C)C(O)CC(=O)C(C)(C)C3C(O)C(OC(C)=O)C2(C)C2C(=O)OC(C)(C(=O)OC)C(=O)C12C (centres undefined) | 27.5% | inactive | inactive | –
CC1(C)C2CCC(CO[C@@H]3O[C@H](CO[C@@H]4OC[C@](O)(CO)[C@H]4O)[C@@H](O)[C@H](O)[C@H]3O)C1C2 (some centres undefined) | -5.34% | inactive | inactive | –
O=C1CCC(c2ccccc2)(C2CCN(Cc3ccc(I)cc3)CC2)C(=O)N1 (centres undefined) | 4.33% | inactive | inactive | –
C[C@@H]1CC[C@]2(C(=O)O)CC[C@]3(C)C(=CCC4[C@@]5(C)CC[C@H](O)[C@](C)(C(=O)O)C5CC[C@]43C)C2[C@]1(C)O (some centres undefined) | 8.4% | inactive | inactive | –
C/C=C/C=C/C1=C2C(=O)C3(C)C4C(C(=O)CC(O)/C=C/C)=C(O1)C1(C)C2C2(C)OC1(O)C4(C)OC23O (centres undefined) | -2.68% | inactive | inactive | –
COC(=O)C1=COC(O[C@@H]2O[C@H](CO)[C@@H](O)[C@H](O)[C@H]2O)[C@@H]2[C@@](C)(O)[C@@H](OC(=O)/C=C/c3ccccc3)C[C@]12O (some centres undefined) | 15.2% | inactive | inactive | –
C=C1C(=O)OC2C(OC(=O)C=C(C)C)C(C)=C3C(=O)C=C(C)C3C(O)C12 (centres undefined) | – | inactive | inactive | 14.8 µM (active)
C/C=C(/C)C(=O)O[C@H]1C[C@]2(C)O[C@@H]2[C@@H](OC(C)=O)[C@@]2(C)CC[C@@](O)(C(C)C)[C@H]12 | -19.1% | inactive | inactive | –
CC1(C)CC[C@]2(C(=O)O)CC[C@]3(C)C(=CCC4[C@@]5(C)C[C@H](O)[C@H](O[C@@H]6OC[C@H](O)[C@H](O)[C@H]6O)[C@@](C)(CO)C5CC[C@]43C)[C@@H]2C1 (some centres undefined) | -9.16% | inactive | inactive | –
Cc1cc2nc(NCCCO)n(CC(=O)c3cc(C(C)(C)C)c(O)c(C(C)(C)C)c3)c2cc1C | 5% | inactive | inactive | –
N=c1nc2n(cc1F)C1OC(CO)C(O)C1O2 (centres undefined) | 0.333% | inactive | inactive | –
